According to PubChem BioAssay (EPA / NIEHS):
Activity calls are given as the source filed them. Rule for the calls: active = hit-call score of the fitted dose curve at least 0.9, where 1 is the maximum; inactive = score below 0.9.

Read-out: Thyroid Hormone Responsive (THRSP), THRSP (gene 7069)
Assay: LTEA_HepaRG_THRSP: Life Technologies and Expression Analysis (LTEA) Assay for Thyroid Hormone Responsive (THRSP) using HepaRG (AID 2283536)
Conditions: mRNA level, 48 h; actives raise or lower the signal
Protocol: LTEA_HepaRG is a cell based, multiplexed-readout assay that uses HepaRG, a human liver cell line, with measurements taken at 48 hours after chemical dosing on a 96-well plate.LTEA_HepaRG_THRSP is one of 102 assay component(s) measured in the LTEA HepaRG cell culture assay. It is a marker of NR mediated metabolism.Data from the assay component LTEA_HepaRG_THRSP was analyzed into 1 endpoint. This assay endpoint, LTEA_HepaRG_THRSP, was analyzed with bidirectional fitting relative to DMSO as the negative control and baseline of activity. Using a type of inducible reporter, measures of mRNA induction for gain or loss-of-signal activity can be used to understand regulation of transcription factor activity. To generalize the intended target to other relatable targets, this assay endpoint is annotated to the growth factor intended target family, where the subfamily is NR mediated metabolism.
A total of 1060 chemcials from the ToxCast library were tested in eight-point concentration-response experiments. Cell culture and cytotoxicity assays were conducted at Thermo Fisher Scientific's Custom Services facility (Madison, WI). A single lot of human HepaRG cells (Thermo Fisher Scientific, Frederick, MD) was used for the cell culture experiments. 96-well format collagen type I coated plates of human HepaRG cells were prepared using established methods. Briefly, cryopreserved HepaRG cells were thawed, plated at a density of approximately 100,000 cells/well in HepaRG Thaw, Plate, and General Purpose media (HPRG770, Thermo Fisher Scientific), and incubated for 48 hours. 0.5% DMSO was selected as vehicle control to balance the requisite need of DMSO in HepaRG cultures to maintain differentiation (for example, baseline metabolism, proportions of hepatocytes vs. cholangiocytes), while enabling further hepatic receptor pathway activation (for example, PXR and CAR) in response to chemical exposure. 48 hours after plating, the culture medium was replaced with HepaRG Serum-Free Incudtion Media. Cells were exposed to each test chemical in duplicate and maintained in CO2 incubators for another 48 hours. Chemical plates were thawed to room temperature and 200x concentrations of treatment groups were prepared. 8-point conentration-reponse curves were made with the highest exposure at 100 uM, followed by half-log dilutions, all in 0.5% DMSO. Each test plate contained variouse controls, induction positive controls (1mM phenobarbital), cytotoxicity positive controls ([…] aflatoxin B1), vehicle controls (0.5% DMSO), and total lysis controls (0.5% DMSO). Cell morphology images were taken using an Essen IncuCyte FLR automated microscope, with six 96-well plates imaged in about 24 minutes. Images were captured and exported and JPEG files. Spent culture media was transfered to black-well plates for the LDH assay, and remaining media was sorted at -80 C for later use. Cells were treated with RLT buffer and frozen until shipped for gene expression analysis. Total RNA was isolated from the cell suspension in 75 uL of Buffer RLT (Qiagen, Germantown, MD 20874) by Quintiles/Expression Analysis (Durham, NC) using a custom isolation procedure. Total RNA from each plate well was transferred to a preamplification plate. Fluidigm's 96.96 Dynamic ArrayTM (Fluidigm, Amsterdam, the Netherlands) technology was used for gene expression analyses by quantitative reverse transcription polymerase chain reaction (qRT-PCR, performed by Quintiles/Expression Analysis, Durham, NC)89. Standard TaqManTM Assays (Applied Biosystems/ThermoFisher Scientific, Foster City, CA) were used to assess the expression of 93 genes selected based on their selectivity and sensitivity to important hepatic receptors known to be modulated by environmental chemicals; importance in human hepatocyte functionality; and hepatotoxicity. […]

SMILES | outcome | AC50
CCCCCCCCCC[N+](C)(C)[O-] | inactive | –
O=C(Oc1ccccc1)c1cccc(C(=O)Oc2ccccc2)c1 | inactive | –
CC(C)(O)c1ccc(CNC(=O)c2cccnc2Oc2ccc(F)cc2)cc1 | inactive | –
CC1(C)C(=O)NC(=O)N1CO | inactive | –
CN(C)C(=O)NC1(c2ccccc2)CCN(CC[C@@]2(c3ccc(F)c(F)c3)CN(C(=O)c3ccccc3)CCO2)CC1 | – | 29.7 µM (active)
CC(=O)CC(c1ccccc1)c1c(O)c2ccccc2oc1=O (stereo not given) | – | 34.5 µM (active)
C#CC(O)C(CC)CCCC (stereo not given) | inactive | –
C=CCCCCCCCCCCCC | inactive | –
CC(C)OC(=O)C(C)(C)Oc1ccc(C(=O)c2ccc(Cl)cc2)cc1 | inactive | –
CC(C)(C)c1ccccc1 | inactive | –
CSc1ccc(Oc2ccc(S(N)(=O)=O)cc2CN(C)C)cc1C | inactive | –
Nc1nc(=S)c2[nH]cnc2[nH]1 | – | 9.18 µM (active)
CN(C)CCCN(C)CCCN(C)C | inactive | –
Cc1cn([C@H]2C=C[C@@H](CO)O2)c(=O)[nH]c1=O | inactive | –
C/C=C/c1ccc(OC)cc1 | inactive | –
COC(=O)[C@H]1[C@H]2C[C@@H]3c4[nH]c5cc(OC)ccc5c4CCN3C[C@H]2C[C@@H](OC(=O)c2cc(OC)c(OC)c(OC)c2)[C@@H]1OC | – | 28.3 µM (active)
CCCCC(CC)COC(=O)CCCCCCCC(=O)OCC(CC)CCCC (stereo not given) | inactive | –
C=CCc1ccc(OC)c(OC)c1 | inactive | –
CCCCOC(=O)CCCCC(=O)OCCCC | inactive | –
O=C1O[C@H]([C@H](O)CO)C(O)=C1O | inactive | –

SMILES | outcome | AC50
CC(=O)OCC(COC(C)=O)OC(C)=O | inactive | –
CCCC(=O)O | inactive | –
CC(C)COC(=O)CCCCC(=O)OCC(C)C | inactive | –
CCCCCCCCCCCCCCCCO | inactive | –
OCC(O)CO | inactive | –
CCCCCCCCCCCCCCOS(=O)(=O)O | inactive | –
CCCC[C@H]1CN(CC2CCOCC2)C(=O)OC12CCN(C1(C)CCN(C(=O)c3c(C)ncnc3C)CC1)CC2 | inactive | –
CCN(CC)CCOc1ccc(C(=C(Cl)c2ccccc2)c2ccccc2)cc1 | inactive | –
CC(=O)S[C@H](C(=O)N[C@H]1Cc2ccccc2[C@H]2CCC[C@@H](C(=O)O)N2C1=O)C(C)C | inactive | –
CC(C)c1cccc(C(C)C)c1NC(=O)NS(=O)(=O)c1cc(C(C)(C)O)co1 | inactive | –
N[C@@H](Cc1c[nH]c2ccccc12)C(=O)O | inactive | –
Cc1occc(=O)c1O | inactive | –
S=c1[nH]c2ccccc2s1 | inactive | –
CC(=O)OC1CC(C)OC(C)O1 (stereo not given) | inactive | –
O=C(O)c1[nH]n(-c2ccc(S(=O)(=O)O)cc2)c(=O)c1N=Nc1ccc(S(=O)(=O)O)cc1 | inactive | –
CN(C)C(=O)NC1(c2ccccc2)CCN(CCC[C@]2(c3ccc(Cl)c(Cl)c3)CCCN(C(=O)c3ccccc3)C2)CC1 | inactive | –
CCCCCCCC(=O)OC | inactive | –
OCC(CO)n1cnc(-c2ccc(F)cc2)c1-c1ccnc(Oc2ccccc2)n1 | inactive | –
Cc1ccc(-c2cc(C(F)(F)F)nn2-c2ccc(S(N)(=O)=O)cc2)cc1 | inactive | –
O=Cc1ccccc1C=O | inactive | –
